Results: PubChem BioAssay (NCI)
About 83,000 compounds went through this panel and 20% of them were active in at least one assay; those are over-represented in the sample as a whole.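 How to read the values: 0–100, growth inhibition (40 = 60% inhibited); 0, no net growth; -100 to 0, cell death (-40 = 40% of starting cells died; -100 = all dead).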 Calls of active or inactive are those of the source. Rule for the calls: active = growth percent below 10; inactive = the rest.

Key:
Assay in all cases: NCI-60 one-dose screen, 48 h (100 = growth as untreated, 0 = no growth, -100 = all killed)
Conditions in all cases: 10 µM unless noted
SR leukemia = test system: SR leukemia
RPMI-8226 leukemia = test system: RPMI-8226 leukemia
OVCAR-8 ovarian = test system: OVCAR-8 ovarian
OVCAR-5 ovarian = test system: OVCAR-5 ovarian
OVCAR-4 ovarian = test system: OVCAR-4 ovarian
SK-OV-3 ovarian = test system: SK-OV-3 ovarian
IGROV1 ovarian = test system: IGROV1 ovarian
OVCAR-3 ovarian = test system: OVCAR-3 ovarian
HS 578T breast = test system: HS 578T breast
NCI/ADR-RES ovarian = test system: NCI/ADR-RES ovarian

Measured: growth

Cn1cc(-c2nonc2-c2cn(C)c3ccc(F)cc23)c2cc(F)ccc21
inactive: SR leukemia 31.8% | RPMI-8226 leukemia 81.4% | OVCAR-8 ovarian 81.7% | OVCAR-5 ovarian 92% | OVCAR-4 ovarian 79% | SK-OV-3 ovarian 45.1% | IGROV1 ovarian 52.5% | OVCAR-3 ovarian 23.4% | HS 578T breast 52.2% | NCI/ADR-RES ovarian 30.9%

COc1cc(-c2nc3ccccc3[nH]2)ccc1OCC(=O)N=Nc1c(O)[nH]c2ccc(Cl)cc12
active: SR leukemia -26.4% | RPMI-8226 leukemia -39.4% | OVCAR-8 ovarian -70.4% | OVCAR-5 ovarian -26.4% | OVCAR-4 ovarian -92.6% | SK-OV-3 ovarian -13.3% | IGROV1 ovarian -53.1% | OVCAR-3 ovarian -97.7% | HS 578T breast -60%
inactive: NCI/ADR-RES ovarian 89.7%

Cc1ncc(C(=O)Nc2ccc(CN3CCN(C)CC3)c(C(F)(F)F)c2)cc1C#Cc1cnc2cccnn12
active: SR leukemia -14.9% | RPMI-8226 leukemia 2.24% | OVCAR-8 ovarian 6.1% | OVCAR-4 ovarian -17% | IGROV1 ovarian 5.84% | OVCAR-3 ovarian -0.593% | HS 578T breast -15.5% | NCI/ADR-RES ovarian 8.62%
inactive: OVCAR-5 ovarian 13.8% | SK-OV-3 ovarian 22.9%

COc1ccc(/C=C/c2nc3ccccc3nc2/C=C/c2ccc(OC)cc2)cc1
inactive: SR leukemia 83.8% | RPMI-8226 leukemia 98.5% | OVCAR-8 ovarian 99.5% | OVCAR-5 ovarian 99.8% | OVCAR-4 ovarian 88.7% | SK-OV-3 ovarian 102% | IGROV1 ovarian 110% | OVCAR-3 ovarian 104% | HS 578T breast 90.8% | NCI/ADR-RES ovarian 99.5%

CCOC(=O)c1csc(NC(=O)COc2cccc(/C=C3\CSc4ccccc4C3=O)c2)n1
inactive: OVCAR-8 ovarian 20.3% | OVCAR-5 ovarian 56.4% | OVCAR-4 ovarian 83.6% | SK-OV-3 ovarian 35% | NCI/ADR-RES ovarian 44.1%
active: SR leukemia -86.4% | RPMI-8226 leukemia -71.2% | IGROV1 ovarian 1.28% | OVCAR-3 ovarian -25.7% | HS 578T breast -11%

CCCOc1cc2ccccc2cc1C(=O)Nc1nc(NC)c2c(ccc3nccc32)[nH]1
active: SR leukemia -49.3% | RPMI-8226 leukemia -46% | OVCAR-8 ovarian -33.2% | OVCAR-5 ovarian -61.4% | OVCAR-4 ovarian -58.5% | SK-OV-3 ovarian -86.9% | IGROV1 ovarian -67.2% | OVCAR-3 ovarian -76% | HS 578T breast -56.3% | NCI/ADR-RES ovarian -17%

C#CCOc1ccc2ncnc(N3CCN(C(=O)CCl)CC3)c2c1
inactive: SR leukemia 33.4% [8.25 µM] | RPMI-8226 leukemia 92.9% [8.25 µM] | OVCAR-8 ovarian 72.2% [8.25 µM] | OVCAR-5 ovarian 93.3% [8.25 µM] | OVCAR-4 ovarian 63.8% [8.25 µM] | SK-OV-3 ovarian 68.6% [8.25 µM] | OVCAR-3 ovarian 78.7% [8.25 µM] | HS 578T breast 94.6% [8.25 µM] | NCI/ADR-RES ovarian 98.5% [8.25 µM]
active: IGROV1 ovarian -30.9% [8.25 µM]

CC(C)(C)c1cc(/C=N\NC(=O)/C=C/C=C/c2ccc3c(c2)OCO3)c(O)c(C(C)(C)C)c1
active: SR leukemia 6.69%
inactive: RPMI-8226 leukemia 80.6% | OVCAR-8 ovarian 75.3% | OVCAR-5 ovarian 89.3% | OVCAR-4 ovarian 34.8% | SK-OV-3 ovarian 100% | IGROV1 ovarian 70.3% | OVCAR-3 ovarian 75.6% | HS 578T breast 13.6% | NCI/ADR-RES ovarian 66.1%

COc1ccc(-n2nc(C)c3c(Nc4ccc(NC(=O)Nc5c(Cl)cccc5Cl)cc4)ncnc32)cc1
inactive: SR leukemia 32.2% | RPMI-8226 leukemia 50.7% | OVCAR-8 ovarian 56% | OVCAR-5 ovarian 97.8% | OVCAR-4 ovarian 60.9% | SK-OV-3 ovarian 83.3% | IGROV1 ovarian 71.7% | OVCAR-3 ovarian 40.8% | HS 578T breast 71.7% | NCI/ADR-RES ovarian 55.9%

CNc1ccc(-c2cc(=O)oc3ccc(Cl)cc23)cc1
inactive: RPMI-8226 leukemia 18.7% | OVCAR-8 ovarian 16.6% | OVCAR-5 ovarian 55.6% | OVCAR-4 ovarian 62.6% | IGROV1 ovarian 50.1% | HS 578T breast 16% | NCI/ADR-RES ovarian 12.4%
active: SR leukemia 9.27% | SK-OV-3 ovarian 9.16% | OVCAR-3 ovarian 9.85%

O=C(O)c1ccc(NC(=O)c2ccc(-c3cccc([N+](=O)[O-])c3)o2)cc1
inactive: SR leukemia 113% | RPMI-8226 leukemia 101% | OVCAR-8 ovarian 103% | OVCAR-5 ovarian 106% | OVCAR-4 ovarian 93.9% | SK-OV-3 ovarian 98.8% | IGROV1 ovarian 92.2% | OVCAR-3 ovarian 102% | HS 578T breast 90.7% | NCI/ADR-RES ovarian 98.5%

O=C1CSC(=S)N1CCc1ccc(O)cc1
inactive: SR leukemia 26.4% | RPMI-8226 leukemia 37.9% | OVCAR-8 ovarian 92.6% | OVCAR-5 ovarian 101% | OVCAR-4 ovarian 89.5% | SK-OV-3 ovarian 99.2% | IGROV1 ovarian 101% | OVCAR-3 ovarian 78.3% | HS 578T breast 84.3% | NCI/ADR-RES ovarian 94.7%

CCN1CCN(c2nc(NCCNc3ccnc4cc(Cl)ccc34)c3ccccc3n2)CC1
active: SR leukemia -25.5% | RPMI-8226 leukemia -25.4% | OVCAR-8 ovarian 2.98% | OVCAR-3 ovarian 8.7%
inactive: OVCAR-5 ovarian 53.7% | OVCAR-4 ovarian 33.7% | SK-OV-3 ovarian 51.8% | IGROV1 ovarian 28.6% | HS 578T breast 49.8% | NCI/ADR-RES ovarian 70.3%

CCOc1nc(-c2ccccc2)cc2c(O)c(C(=O)N/N=C/c3ccc(O)cc3O)[nH]c(=O)c12
active: NCI/ADR-RES ovarian -40.1%
inactive: SR leukemia 27% | RPMI-8226 leukemia 38% | OVCAR-8 ovarian 14.5% | OVCAR-5 ovarian 43.6% | OVCAR-4 ovarian 39.3% | SK-OV-3 ovarian 41.6% | IGROV1 ovarian 15.6% | OVCAR-3 ovarian 30.9% | HS 578T breast 82.9%

COc1ccc2cc(-c3nn(-c4ccc(C(=O)O)cc4)cc3CO)ccc2c1
inactive: SR leukemia 90.8% | RPMI-8226 leukemia 95.1% | OVCAR-8 ovarian 101% | OVCAR-5 ovarian 100% | OVCAR-4 ovarian 106% | SK-OV-3 ovarian 107% | IGROV1 ovarian 99.2% | OVCAR-3 ovarian 93.5% | HS 578T breast 97.3% | NCI/ADR-RES ovarian 99.8%

CC1SC(c2ccc(N(C)C)cc2)N(NC(=O)C(O)(c2ccccc2)c2ccccc2)C1=O (stereo not given)
inactive: SR leukemia 90% | RPMI-8226 leukemia 60.1% | OVCAR-8 ovarian 77.4% | OVCAR-5 ovarian 104% | OVCAR-4 ovarian 95.7% | SK-OV-3 ovarian 97.6% | IGROV1 ovarian 80.5% | OVCAR-3 ovarian 95% | HS 578T breast 103% | NCI/ADR-RES ovarian 95%

O=C(CN1C(=O)/C(=C/c2ccc(Cl)cc2)SC1=S)NCCCN1CCOCC1
inactive: SR leukemia 97.8% | RPMI-8226 leukemia 96% | OVCAR-8 ovarian 103% | OVCAR-5 ovarian 103% | OVCAR-4 ovarian 93.5% | SK-OV-3 ovarian 97.8% | IGROV1 ovarian 108% | OVCAR-3 ovarian 101% | HS 578T breast 84.2% | NCI/ADR-RES ovarian 99.9%

CSc1nc2c(c(=O)[nH]1)C1(C(=O)Nc3ccccc31)c1c(nc(SC)[nH]c1=O)N2
inactive: SR leukemia 98.8% | RPMI-8226 leukemia 108% | OVCAR-8 ovarian 110% | OVCAR-5 ovarian 93.9% | OVCAR-4 ovarian 109% | SK-OV-3 ovarian 114% | IGROV1 ovarian 102% | OVCAR-3 ovarian 105% | HS 578T breast 106% | NCI/ADR-RES ovarian 108%

CCOC(=O)c1c(C(=O)OCC)c2cc(-c3ccn4c(C(=O)c5ccccc5)c(C(=O)OCC)c(C(=O)OCC)c4c3)ccn2c1C(=O)c1ccccc1
inactive: SR leukemia 90.4% | RPMI-8226 leukemia 50.6% | OVCAR-8 ovarian 71.8% | OVCAR-5 ovarian 130% | OVCAR-4 ovarian 89.2% | SK-OV-3 ovarian 109% | IGROV1 ovarian 82.3% | OVCAR-3 ovarian 95% | HS 578T breast 80.7% | NCI/ADR-RES ovarian 89.5%

Cc1cc2nc(NC(=O)CN3CCN(CCN4C(=O)c5cccc6cccc(c56)C4=O)CC3)sc2cc1C
inactive: SR leukemia 35.3% | RPMI-8226 leukemia 57.8% | OVCAR-8 ovarian 79.7% | OVCAR-5 ovarian 93.6% | OVCAR-4 ovarian 84.3% | SK-OV-3 ovarian 102% | IGROV1 ovarian 77.6% | OVCAR-3 ovarian 101% | HS 578T breast 92% | NCI/ADR-RES ovarian 79%

CCc1nc(N)nc(N)c1C#CC(C)c1ccc(-c2ccncc2)cc1Cl (stereo not given)
inactive: SR leukemia 14.7% | RPMI-8226 leukemia 15.1% | OVCAR-8 ovarian 20.8% | OVCAR-5 ovarian 57.6% | OVCAR-4 ovarian 30.9% | SK-OV-3 ovarian 33% | IGROV1 ovarian 18.2% | OVCAR-3 ovarian 19.1% | HS 578T breast 38.7% | NCI/ADR-RES ovarian 21.8%
